Results filed as inconclusive are left out. Where a call stands in place of a potency, no number is given. The source made the active and inactive calls. Calls follow the shape of the dose curve; as a rule, active = well fitted cell-killing curve with a large enough effect in the repeat runs; inconclusive = weak or mixed curves, or effect the other way; inactive = flat fitted curve, though single readings scatter.
experiment: qHTS assay to identify small molecule antagonists of the androgen receptor (AR) signaling pathway using the MDA cell line in the presence of 0.5 nM R1881 - cell viability counter screen (AID 1259242); settings: MDA-kb2 viability, CellTiter-Fluor protease fluorescence, 16 h; series mostly up to 92.4 µM; also: nearly all actives have a fitted effect of over 45% in size
Method in brief: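 MDA-kb2 cells (human breast carcinoma, stably carrying MMTV-luciferase reporter) were exposed to compounds with 0.5 nM R1881 (final) for 16 hr at 37C, 0% CO2; viability then read as live-cell protease fluorescence (CellTiter-Fluor, 30 min) in the same wells.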
Potency is read from the fitted curve at half-maximal effect.

| SMILES | Potency | viability change, negative = cytotoxic |
| --- | --- | --- |
| CCCCCCCCCCCCCCCC(=O)NCCO | inactive |  |
| C=COCCOCCOC=C | inactive |  |
| C=C(C)[C@@H]1CC[C@@H](C)C[C@@H]1O | inactive |  |
| O=C(O)CCNC(=O)c1ccccc1 | inactive |  |
| CCOC(=O)C(=O)c1csc(NC=O)n1 | inactive |  |
| CCC(CO)CO | inactive |  |
| Nc1nc(=O)n([C@@H]2O[C@H](CO)[C@@H](O)[C@@H]2F)cc1I | inactive |  |
| COc1ccc(N=Nc2cc(C)c(N=Nc3ccc(S(=O)(=O)O)cc3)cc2OC)cc1 | 48.6 µM (active) |  |
| OC(CCN1CCCCC1)(c1ccccc1)c1ccccc1 | inactive |  |
| Cc1nc(C)nc(N2C[C@@H](C)N(c3ccnc([C@@H](C)O)n3)[C@@H](C)C2)n1 | inactive |  |
| COc1ccc(NS(=O)(=O)c2ccc(N)cc2)nn1 | inactive |  |
| O=C(CN1CCN(Cc2ccc3c(c2)OCO3)CC1)N1c2ccccc2Sc2ccccc21 | inactive |  |
| NS(=O)(=O)c1ccc(Cl)c(S(N)(=O)=O)c1 | inactive |  |
| C1=C\CC/C=C\CC/1 | inactive |  |
| CCCCCC1CCCC(=O)O1 (centres undefined) | inactive |  |
| C=C(C)C(=O)OC1CC(C)CC(C)(C)C1 (centres undefined) | inactive |  |
| C=C[C@@H](C)CCC=C(C)C | inactive |  |
| CCN(CC)C(=O)C1CN2CCc3cc(OC)c(OC)cc3C2CC1OC(C)=O (centres undefined) | inactive |  |
| O=C(Oc1ccccc1C(=O)O)c1ccccc1O | inactive |  |
| NC(=O)NNC(N)=O | inactive |  |
| C=CCCCCCCCCCCC |  | 0.96% [at 8.39 µM] (inactive) |
| CCCCC(C)C(=O)O (centres undefined) | inactive |  |
| CCCCCCCCCCCCCCCCCCN(C)C | inactive |  |
| COc1cc2c3cc1Oc1cc(ccc1O)C[C@@H]1c4c(cc(OC)c(O)c4Oc4ccc(cc4)C[C@@H]3N(C)CC2)CC[N+]1(C)C | inactive |  |

Source: PubChem BioAssay (Tox21)
